# ± gives the standard deviation of the averaged measurements.
# Tests used:
# DLD1 [1] = experiment: cell viability (CellTiter-Glo) relative to plate median (fraction of plate median); higher = more viable cells; settings: 5 µM; treatment time 24 h; reporter: 7TFP
# Summary of the method: (§1)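 Stable lentiviral TCF/Wnt firefly luciferase reporters (7TFP or TCF4/Wnt) were present in the colorectal cancer cell lines used. These cells received library compounds at a final 5 µM for 24 h, and parallel plates were read for firefly luciferase or CellTiterGlo luminescence. Each well was normalised to the plate median, and the value reported is the mean of two independent replicates.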
# HCT116 = experiment: as above; settings: 5 µM; treatment time 24 h; reporter: TCF4/Wnt
# Summary of the method: as §1
# SW480 [2] = experiment: as above; settings: 5 µM; treatment time 24 h; reporter: 7TFP
# Summary of the method: as §1
# DLD1 [3] = experiment: TCF/Wnt firefly luciferase reporter signal relative to plate median (fraction of plate median); higher = higher Wnt reporter signal; settings: 5 µM; treatment time 24 h; reporter: 7TFP
# Summary of the method: as §1
# SW480 [4] = experiment: as above; settings: 5 µM; treatment time 24 h; reporter: 7TFP
# Summary of the method: as §1
Structure (SMILES),cell viability (DLD1 [1]),cell viability (HCT116),cell viability (SW480 [2]),TCF/Wnt firefly luciferase reporter signal (DLD1 [3]),TCF/Wnt firefly luciferase reporter signal (SW480 [4])
CC(=O)O[C@H]1C[C@@H](OC(C)=O)C(C)(C)C2CC(=O)[C@]3(C)C(CC[C@@]4(C)[C@H](C(=O)O)OC(=O)C5OC543)[C@]21C (stereo not given in full),0.985 ± 0.093,0.922 ± 0.028,1.01 ± 0.032,0.826 ± 0.027,0.95 ± 0.21
"CC[C@H](C)C(=O)O[C@H]1C[C@@H](C)C=C2C=C[C@H](C)[C@H](CC[C@@H]3C[C@@H](O)CC(=O)O3)[C@H]21 [Mevinolin, Lovastatin]",0.966 ± 0.1,0.931 ± 0.048,0.942 ± 0.017,0.836 ± 0.26,0.943 ± 0.029
CCOC(=O)C1=C(C)NC(C)=C(C(=O)OC)C1c1cccc([N+](=O)[O-])c1 (stereo not given),0.964 ± 0.03,1.02 ± 0.15,0.95 ± 0.057,1.06 ± 0.035,1.01 ± 0.039
C[C@]12CCC(=O)C=C1CC[C@@H]1[C@@H]2C(=O)C[C@@]2(C)[C@H]1CC[C@]2(O)C(=O)CO,0.888 ± 0.14,1.02 ± 0.12,0.957 ± 0.0057,0.914 ± 0.093,0.761 ± 0.013
CC(=O)OC1CCC2(C)C(=CCC3C2CCC2(C)C(C(C)CCCC(C)C)CCC32)C1 (stereo not given),1.04 ± 0.021,1.05 ± 0.12,0.964 ± 0.051,1.11 ± 0.19,1.11 ± 0.15
C=C(C)[C@@H]1C[C@H](O)[C@]2(C(=O)O[C@@H]3O[C@H](CO[C@@H]4O[C@H](CO)[C@@H](O[C@@H]5O[C@@H](C)[C@H](O)[C@@H](O)[C@H]5O)[C@H](O)[C@H]4O)[C@@H](O)[C@H](O)[C@H]3O)CC[C@]3(C)[C@H](C[C@H]4OC(=O)C[C@@H](O)[C@]5(C)[C@@H]4[C@@]3(C)CC[C@H]5C(=C)C)[C@@H]12 [22alpha-hydroxychiisanoside (4)],0.87 ± 0.055,0.878 ± 0.06,0.937 ± 0.033,0.803 ± 0.0042,0.951 ± 0.029
NCCCC[C@H](N[C@@H](CCc1ccccc1)C(=O)O)C(=O)N1CCC[C@H]1C(=O)O,1.03 ± 0.05,1.01 ± 0.07,1.003 ± 0.0099,0.9065 ± 0.00071,0.827 ± 0.069
N[C@H](Cc1ccccc1)C(=O)O,1.03 ± 0.066,1.07 ± 0.064,1.01 ± 0.078,1.17 ± 0.05,1 ± 0.15
O=C1OC(=O)[C@H]2[C@@H]1[C@@H]1CC[C@H]2O1,0.9975 ± 0.0035,0.867 ± 0.079,0.949 ± 0.0085,1.06 ± 0.13,0.892 ± 0.02
CC(C)(CO)C(O)C(=O)NCCCO (stereo not given),1.05 ± 0.16,1.06 ± 0.028,1.07 ± 0.064,0.992 ± 0.068,0.978 ± 0.074
NC(=O)c1cccnc1,1.02 ± 0.021,1.01 ± 0.025,0.982 ± 0.021,1.16 ± 0.057,1.15 ± 0.11
OCCN1C[C@H](O)[C@@H](O)[C@H](O)[C@H]1CO,0.86 ± 0.15,0.957 ± 0.19,0.97 ± 0.025,0.954 ± 0.11,0.988 ± 0.06
CCC(CCC(C)C1CCC2C3CCC4CC(O)CCC4(C)C3CCC12C)C(C)C (stereo not given),1.11 ± 0.057,1.06 ± 0.021,1.06 ± 0.021,1.23 ± 0.078,1.01 ± 0.015
O=C1[C@@H]2CCCN2C(=O)[C@@H]2CCCN12 [Cyclo(Prolylprolyl)],0.978 ± 0.0071,1.03 ± 0.065,0.9595 ± 0.0078,0.811 ± 0.15,1.01 ± 0.05
NCC(O)CC(=O)O (stereo not given),1.035 ± 0.0071,1.04 ± 0.09,0.965 ± 0.028,1.04 ± 0.035,1.07 ± 0.035
O=c1[nH]cc(F)c(=O)[nH]1,1.03 ± 0.083,0.905 ± 0.054,1.11 ± 0.014,1.01 ± 0.13,0.9685 ± 0.0064
CCCc1nn(C)c2c(=O)[nH]c(-c3cc(S(=O)(=O)N4CCN(C)CC4)ccc3OCC)nc12,1 ± 0.067,0.981 ± 0.21,0.978 ± 0.013,1.02 ± 0.042,1.09 ± 0.028
Oc1c(I)cc(Cl)c2cccnc12,1.06 ± 0.21,0.949 ± 0.12,1.13 ± 0.042,1.2 ± 0.27,1.14 ± 0.11
CC[C@]1(O)C[C@H]2CN(CCc3c([nH]c4ccccc34)[C@@](C(=O)OC)(c3cc4c(cc3OC)N(C=O)[C@H]3[C@@](O)(C(=O)OC)[C@H](OC(C)=O)[C@]5(CC)C=CCN6CC[C@]43[C@@H]65)C2)C1,1.01 ± 0.16,0.53 ± 0.064,1.17 ± 0.035,0.666 ± 0.091,0.713 ± 0.075
O=c1cc[nH]c(=S)[nH]1 [Thiouracil],1.08 ± 0.17,1.12 ± 0.11,1.04 ± 0.064,0.944 ± 0.093,0.8625 ± 0.00071
OCCN(CCO)c1nc(N2CCCCC2)c2nc(N(CCO)CCO)nc(N3CCCCC3)c2n1,0.905 ± 0.0042,0.991 ± 0.013,0.973 ± 0.016,1.13 ± 0.042,1.03 ± 0.028
COC(=O)c1c(C)cc(OC)cc1O,0.99 ± 0.071,1.03 ± 0.081,0.951 ± 0.05,0.885 ± 0.047,0.869 ± 0.08
O=c1cc(-c2ccccc2)oc2cccc(O)c12,0.972 ± 0.068,1.04 ± 0.073,1.04 ± 0.058,0.98 ± 0.0085,1.03
COc1cc(C/C=C/c2ccccc2)c(OC)cc1O,1.02 ± 0.055,1.06 ± 0.093,1.03 ± 0.042,1.05 ± 0.22,1.04 ± 0.035
C[C@]12CCC(=O)C=C1CC[C@@H]1[C@@H]2[C@@H](O)C[C@@]2(C)[C@H]1CC[C@]2(O)C(=O)COC(=O)CCC(=O)O,1.07 ± 0.042,1.11,1.03 ± 0.035,1.01 ± 0.02,1 ± 0.099
CN(C)CCC(c1ccc(Br)cc1)c1ccccn1 (stereo not given),0.931 ± 0.15,1.055 ± 0.0071,0.922 ± 0.061,1.11 ± 0.11,1.055 ± 0.0071
COc1ccc(-c2cc(=O)c3c(O)c(OC)c(O[C@@H]4O[C@H](CO[C@@H]5O[C@@H](C)[C@H](O)[C@@H](O)[C@H]5O)[C@@H](O)[C@H](O)[C@H]4O)cc3o2)cc1,0.933 ± 0.087,0.951 ± 0.056,0.897 ± 0.056,1.07 ± 0.035,1.08 ± 0.021
